Holding throughout (conditions): mRNA level, 48 h; actives raise or lower the signal
Read-out in assay [1]: Apolipoprotein A-V (APOA5) gene, APOA5 (gene 116519)
The experiment in a line: LTEA_HepaRG_APOA5: Life Technologies and Expression Analysis (LTEA) Assay for Apolipoprotein A-V (APOA5) gene using HepaRG (AID 2283474). In outline: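 Differentiated HepaRG cells in serum-free induction medium, exposed 48 h in duplicate to eight half-log concentrations topping at 100 uM (0.5% DMSO). APOA5 mRNA by Fluidigm TaqMan qRT-PCR, normalized to ACTB, GAPDH and POLR2A; bidirectional fit versus DMSO.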

Read-out in assay [2]: Apoptosis regulator Bcl-2 (Homo sapiens) (UniProt P10415)
Briefly: LTEA_HepaRG_BCL2: Life Technologies and Expression Analysis (LTEA) Assay for Bcl-2 gene using HepaRG (AID 2283475). A digest of the protocol:
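Each chemical was tested in duplicate on HepaRG cultures held in serum-free induction medium for 48 h, highest concentration 100 uM with half-log dilutions. Transcript levels came from multiplexed qRT-PCR, normalised to housekeeping genes; activity was scored in either direction relative to DMSO.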

Read-out in assay [3]: Bcl-2 (BID) gene, BID (gene 637)
The experiment in a line: LTEA_HepaRG_BID: Life Technologies and Expression Analysis (LTEA) Assay for Bcl-2 (BID) gene using HepaRG (AID 2283476). In outline: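 Assay used HepaRG hepatic cells treated 48 h in serum-free medium with half-log dilutions from 100 uM. Endpoint: BID mRNA, qRT-PCR, normalized to ACTB/GAPDH/POLR2A.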

Read-out in assay [4]: Caspase-3 (Homo sapiens) (UniProt P42574)
Briefly: LTEA_HepaRG_CASP3: Life Technologies and Expression Analysis (LTEA) Assay for cysteine-aspartic acid protease (CASP3) using HepaRG (AID 2283477). A digest of the protocol:
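Differentiated HepaRG cells, plated 48 h, were treated in duplicate in serum-free induction medium for 48 h with eight half-log concentrations up to 100 uM in 0.5% DMSO. CASP3 mRNA measured by qRT-PCR, normalized to ACTB, GAPDH, POLR2A.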

Read-out in assay [5]: Cytochrome P450 (CYP24A1), CYP24A1 (gene 1591)
The experiment in a line: LTEA_HepaRG_CYP24A1: Life Technologies and Expression Analysis (LTEA) Assay for Cytochrome P450 (CYP24A1) using HepaRG (AID 2283478). A digest of the protocol: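 HepaRG cells plated 48 h, then exposed in duplicate in serum-free induction medium for 48 h to 8-point half-log series from 100 uM in 0.5% DMSO. CYP24A1 mRNA by Fluidigm qRT-PCR, normalized to ACTB, GAPDH, POLR2A; bidirectional fit versus DMSO.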

Read-out in assay [6]: Cytochrome P450 (CYP1A2), CYP1A2 (gene 1544)
The experiment in a line: LTEA_HepaRG_CYP1A2: Life Technologies and Expression Analysis (LTEA) Assay for Cytochrome P450 (CYP1A2) using HepaRG (AID 2283479). In outline:
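Differentiated human HepaRG cells in serum-free induction medium exposed 48 hours in duplicate to 8 half-log concentrations from 100 uM, 0.5% DMSO. CYP1A2 mRNA quantified by qRT-PCR, normalized to ACTB, GAPDH and POLR2A; bidirectional fitting versus DMSO.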

Read-out in assay [7]: cysteine-aspartic acid protease (CASP8), CASP8 (gene 841)
Briefly: LTEA_HepaRG_CASP8: Life Technologies and Expression Analysis (LTEA) Assay for cysteine-aspartic acid protease (CASP8) using HepaRG (AID 2283480). In outline:
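qRT-PCR readout of CASP8 mRNA, normalized to three housekeeping genes, after 48 h chemical exposure of HepaRG cells; 8-point half-log series, top 100 uM, 0.5% DMSO vehicle. Bidirectional curve fitting against DMSO baseline.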

Read-out in assay [8]: Cytochrome P450 (CYP2B6), CYP2B6 (gene 1555)
Briefly: LTEA_HepaRG_CYP2B6: Life Technologies and Expression Analysis (LTEA) Assay for Cytochrome P450 (CYP2B6) using HepaRG (AID 2283481). A digest of the protocol: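 Differentiated human HepaRG cells in serum-free induction medium, dosed in duplicate for 48 h over 8 half-log concentrations topping at 100 uM (0.5% DMSO). CYP2B6 mRNA measured by TaqMan qRT-PCR, normalized to ACTB, GAPDH, POLR2A; bidirectional fit versus DMSO.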

Read-out in assay [9]: Cytochrome P450 2C19 (Homo sapiens) (UniProt P33261)
Briefly: LTEA_HepaRG_CYP2C19: Life Technologies and Expression Analysis (LTEA) Assay for CYP2C19 using HepaRG (AID 2283482). In outline: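 Differentiated HepaRG cells in serum-free induction medium exposed 48 h in duplicate, 8 concentrations from 100 uM by half-log steps in 0.5% DMSO. CYP2C19 mRNA measured by TaqMan qRT-PCR, normalized to ACTB, GAPDH, POLR2A. Bidirectional fit versus DMSO.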

Read-out in assay [10]: CYP2C8 (gene 1558)
The experiment in a line: LTEA_HepaRG_CYP2C8: Life Technologies and Expression Analysis (LTEA) Assay for CYP2C8 using HepaRG (AID 2283483). A digest of the protocol: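 HepaRG (human liver line), 48 h chemical exposure, 8-pt half-log series from 100 uM, 0.5% DMSO vehicle. Readout: CYP2C8 transcript by qRT-PCR, housekeeping-normalized. Bidirectional fit vs DMSO baseline.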

Read-out in assay [11]: CYP2C9 (gene 1559)
The experiment in a line: LTEA_HepaRG_CYP2C9: Life Technologies and Expression Analysis (LTEA) Assay for CYP2C9 using HepaRG (AID 2283484). A digest of the protocol:
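HepaRG, 48 h dosing, 8-pt half-log series, top 100 uM, 0.5% DMSO vehicle. Read-out: CYP2C9 transcript by TaqMan qRT-PCR, housekeeping-normalized (ACTB/GAPDH/POLR2A). Gain or loss fitted vs DMSO baseline.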

Read-out in assay [12]: CYP2E1 (gene 1571)
The experiment in a line: LTEA_HepaRG_CYP2E1: Life Technologies and Expression Analysis (LTEA) Assay for CYP2E1 using HepaRG (AID 2283485). In outline: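 Assay uses 48 h exposure of HepaRG hepatic cells, eight concentrations to 100 uM. Expression of CYP2E1 is quantified by TaqMan qRT-PCR with ACTB, GAPDH and POLR2A normalization; curves fitted in both directions relative to vehicle.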

Read-out in assay [13]: CYP4A11 (gene 1579)
The experiment in a line: LTEA_HepaRG_CYP4A11: Life Technologies and Expression Analysis (LTEA) Assay for CYP4A11 using HepaRG (AID 2283486). In outline: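 Differentiated HepaRG cells, 48 h after plating, exposed in duplicate for 48 h to 8 half-log concentrations up to 100 uM in 0.5% DMSO in serum-free induction medium. CYP4A11 mRNA measured by TaqMan qRT-PCR, normalized to ACTB, GAPDH and POLR2A.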

Read-out in assay [14]: Cytochrome P450 3A4 (Homo sapiens) (UniProt P08684)
Briefly: LTEA_HepaRG_CYP3A4: Life Technologies and Expression Analysis (LTEA) Assay for CYP3A4 using HepaRG (AID 2283487). A digest of the protocol: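 Differentiated HepaRG cells, plated 48 h, then dosed 48 h in serum-free induction medium with 0.5% DMSO, 8 half-log concentrations up to 100 uM, duplicate. CYP3A4 mRNA by qRT-PCR, normalized to ACTB/GAPDH/POLR2A; bidirectional fit versus DMSO.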

Read-out in assay [15]: DNA damage-inducible transcript 3 (DDIT3), DDIT3 (gene 1649)
Briefly: LTEA_HepaRG_DDIT3: Life Technologies and Expression Analysis (LTEA) Assay for DNA damage-inducible transcript 3 (DDIT3) using HepaRG (AID 2283488). In outline:
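Eight-point concentration-response (100 uM highest, half-log dilutions) in HepaRG, 48 h, duplicate wells. Endpoint: qRT-PCR mRNA, normalized (ACTB, GAPDH, POLR2A), bidirectional fitting with DMSO as baseline.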

Read-out in assay [16]: Pro-epidermal growth factor (Homo sapiens) (UniProt P01133)
Briefly: LTEA_HepaRG_EGF: Life Technologies and Expression Analysis (LTEA) Assay for Epidermal growth factor (EGF) using HepaRG (AID 2283489). A digest of the protocol: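 HepaRG cells (~100,000/well, 48 h pre-culture) exposed in duplicate for 48 h in serum-free induction medium to 8 half-log concentrations up to 100 uM in 0.5% DMSO. EGF mRNA by qRT-PCR, normalized to ACTB/GAPDH/POLR2A; bidirectional fit versus DMSO.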

Read-out in assay [17]: Early growth response protein 1 (EGR1) transcription factor, EGR1 (gene 1958)
Briefly: LTEA_HepaRG_EGR1: Life Technologies and Expression Analysis (LTEA) Assay for Early growth response protein 1 (EGR1) transcription factor using HepaRG (AID 2283490). In outline:
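HepaRG, 48 h exposure, 8-pt half-log series from 100 uM, 0.5% DMSO vehicle; EGR1 transcript by TaqMan qRT-PCR (Fluidigm array), housekeeping-normalized; bidirectional fit relative to DMSO baseline.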

Read-out in assay [18]: Ezrin (EZR), EZR (gene 7430)
The experiment in a line: LTEA_HepaRG_EZR: Life Technologies and Expression Analysis (LTEA) Assay for Ezrin (EZR) using HepaRG (AID 2283491). In outline: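 EZR transcript levels came from Fluidigm qRT-PCR and were normalized to three housekeeping genes after 48 h chemical exposure of HepaRG cells. Dosing used an 8-point half-log series with a 100 uM top concentration in 0.5% DMSO, tested in duplicate; both directions were fitted versus vehicle.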

Read-out in assay [19]: Cytochrome P450 3A7 (Homo sapiens) (UniProt P24462)
Briefly: LTEA_HepaRG_CYP3A7: Life Technologies and Expression Analysis (LTEA) Assay for CYP3A7 using HepaRG (AID 2283492). In outline:
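Differentiated HepaRG cells in serum-free induction medium exposed 48 h in duplicate to 8-point half-log series from 100 uM top in 0.5% DMSO. CYP3A7 mRNA by qRT-PCR, normalized to ACTB/GAPDH/POLR2A, bidirectional fit versus DMSO.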

The source made the active and inactive calls. How the source made its calls: active means hit-call score of the fitted dose curve at least 0.9, where 1 is the maximum; inactive means score below 0.9.

The AC50 is the concentration giving half of the maximal activity seen.

Chain of Apoptosis regulator Bcl-2 (Homo sapiens) (P10415 whole entry, looked up): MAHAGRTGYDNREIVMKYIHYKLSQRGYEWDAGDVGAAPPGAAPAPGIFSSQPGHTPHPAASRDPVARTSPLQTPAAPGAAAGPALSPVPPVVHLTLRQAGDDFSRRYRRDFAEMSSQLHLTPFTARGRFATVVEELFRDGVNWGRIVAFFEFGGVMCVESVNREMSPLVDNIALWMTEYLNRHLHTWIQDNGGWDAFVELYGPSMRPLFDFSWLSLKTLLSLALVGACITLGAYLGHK
Chain of Caspase-3 (Homo sapiens) (P42574 whole entry, looked up): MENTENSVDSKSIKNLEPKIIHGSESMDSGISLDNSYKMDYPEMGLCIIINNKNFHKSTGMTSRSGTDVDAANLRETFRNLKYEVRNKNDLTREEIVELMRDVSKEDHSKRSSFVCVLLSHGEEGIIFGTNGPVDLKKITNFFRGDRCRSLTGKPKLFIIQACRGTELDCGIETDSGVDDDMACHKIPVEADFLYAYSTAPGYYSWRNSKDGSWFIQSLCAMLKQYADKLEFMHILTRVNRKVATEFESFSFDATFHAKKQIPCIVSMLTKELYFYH
Chain of Cytochrome P450 2C19 (Homo sapiens) (P33261 whole entry, looked up): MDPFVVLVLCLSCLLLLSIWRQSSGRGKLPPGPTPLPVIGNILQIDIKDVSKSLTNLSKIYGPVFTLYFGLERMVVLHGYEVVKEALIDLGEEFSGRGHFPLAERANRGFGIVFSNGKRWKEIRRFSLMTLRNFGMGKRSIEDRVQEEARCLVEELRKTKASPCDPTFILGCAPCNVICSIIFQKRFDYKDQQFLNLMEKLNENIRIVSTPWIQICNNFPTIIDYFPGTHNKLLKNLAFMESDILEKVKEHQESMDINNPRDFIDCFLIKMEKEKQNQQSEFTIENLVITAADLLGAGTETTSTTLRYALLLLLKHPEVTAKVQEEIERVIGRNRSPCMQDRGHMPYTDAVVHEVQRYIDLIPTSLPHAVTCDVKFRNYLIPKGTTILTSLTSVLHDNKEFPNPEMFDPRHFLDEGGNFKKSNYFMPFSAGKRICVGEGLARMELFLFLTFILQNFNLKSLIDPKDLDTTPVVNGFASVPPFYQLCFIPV
Chain of Cytochrome P450 3A7 (Homo sapiens) (P24462 whole entry, looked up): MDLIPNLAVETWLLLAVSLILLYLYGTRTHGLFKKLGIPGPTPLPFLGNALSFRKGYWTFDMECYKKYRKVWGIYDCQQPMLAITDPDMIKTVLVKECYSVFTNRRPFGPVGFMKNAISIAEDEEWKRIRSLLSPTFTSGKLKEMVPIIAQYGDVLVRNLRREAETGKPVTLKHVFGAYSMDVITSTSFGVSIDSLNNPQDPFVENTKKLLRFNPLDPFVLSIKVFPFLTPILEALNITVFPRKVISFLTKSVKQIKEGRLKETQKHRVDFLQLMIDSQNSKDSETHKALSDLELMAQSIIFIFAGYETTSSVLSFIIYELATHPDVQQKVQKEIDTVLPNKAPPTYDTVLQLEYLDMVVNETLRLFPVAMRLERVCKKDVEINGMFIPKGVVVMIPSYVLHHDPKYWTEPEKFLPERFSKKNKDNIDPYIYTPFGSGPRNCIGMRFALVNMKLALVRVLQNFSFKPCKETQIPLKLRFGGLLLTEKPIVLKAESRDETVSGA
Chain of Cytochrome P450 3A4 (Homo sapiens) (P08684 whole entry, looked up): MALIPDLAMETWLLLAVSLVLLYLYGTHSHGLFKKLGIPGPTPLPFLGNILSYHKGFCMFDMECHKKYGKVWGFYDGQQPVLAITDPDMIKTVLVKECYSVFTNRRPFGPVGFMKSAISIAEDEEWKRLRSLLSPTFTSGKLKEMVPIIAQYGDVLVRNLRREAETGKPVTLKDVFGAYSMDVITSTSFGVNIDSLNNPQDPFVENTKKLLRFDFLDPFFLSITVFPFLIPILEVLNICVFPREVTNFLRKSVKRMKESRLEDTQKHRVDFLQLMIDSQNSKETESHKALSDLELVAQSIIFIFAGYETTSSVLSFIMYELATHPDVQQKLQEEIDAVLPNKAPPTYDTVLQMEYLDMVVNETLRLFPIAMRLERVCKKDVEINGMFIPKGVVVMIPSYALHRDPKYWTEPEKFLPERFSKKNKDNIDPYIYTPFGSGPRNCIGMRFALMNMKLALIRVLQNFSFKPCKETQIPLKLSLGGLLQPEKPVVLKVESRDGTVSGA

With `CC(=O)OC[C@H]1O[C@@](COC(C)=O)(O[C@H]2O[C@H](COC(C)=O)[C@@H](OC(C)=O)[C@H](OC(C)=O)[C@H]2OC(C)=O)[C@@H](OC(C)=O)[C@@H]1OC(C)=O`, the call in assay [1], in assay [2], in assay [3], in assay [4], in assay [5] and in assay [6] was inactive. In addition, the result in [7], in [8], in [9], in [10], in assay [11] and in [12] was inactive. The compound was classed as inactive in assay [13], in assay [14], in [15], in assay [16], in assay [17] and in [18]. For the same compound, the result in assay [19] was inactive.
Turning to `CC(C)CC(C)(O)C#CC(C)(O)CC(C)C` (stereo not given), the call in [1], in assay [2], in assay [3], in [4], in assay [5] and in assay [6] was inactive. Besides, the compound was classed as inactive in assay [7], in [10], in assay [11], in assay [15], in assay [17] and in assay [18]. The call in [19] was inactive. Moreover, the AC50 in assay [8] is 21.9 µM (active); in assay [9], 29.5 µM (active); in assay [12], 64.7 µM (active); in assay [13], 50 µM (active); in assay [14], 19.4 µM (active).
`Cn1c(=O)cc(Oc2ccc(F)cc2F)c2cnc(NCC(C)(C)O)nc21`: the result in [1], in assay [2], in assay [3], in assay [4], in assay [5] and in [7] was inactive. Moreover, the result in [10], in assay [11], in assay [15], in assay [16], in assay [17] and in [18] was inactive. The AC50 in [6] is 16 µM (active); in assay [8], 6.6 µM (active); in assay [9] it was 14.6 µM (active); in [12], 50 µM (active); in assay [13], 50 µM (active); in assay [14] it was 50 µM (active). Further, the AC50 in assay [19] was 28.9 µM (active).
Turning to `COC(=O)c1ccccc1O`, the compound was called inactive in assay [1], in assay [2], in [3], in assay [4], in assay [5] and in [6]. For the same compound, the outcome in assay [7], in [8], in assay [9], in [10], in [11] and in assay [12] was inactive. Further, the result in assay [13], in assay [14], in assay [15], in [16], in assay [17] and in [18] was inactive. Also, in assay [19], the compound was classed as inactive.

Source of the values: PubChem BioAssay (EPA / NIEHS).
